Unmarked numbers belong to inactive results. Records with an inconclusive call do not appear. Active and inactive are the calls of the source. Calls follow the shape of the dose curve; as a rule, active = well fitted curve in the direction sought with a large enough effect; inconclusive = small, poorly fitted or top-dose-only effect, or another doubt; inactive = no such curve, though single readings can be large; an effect the other way counts as inactive or inconclusive.
Target: Alpha-galactosidase (Coffea arabica) (UniProt Q42656)
Sequence (Q42656 whole entry, looked up): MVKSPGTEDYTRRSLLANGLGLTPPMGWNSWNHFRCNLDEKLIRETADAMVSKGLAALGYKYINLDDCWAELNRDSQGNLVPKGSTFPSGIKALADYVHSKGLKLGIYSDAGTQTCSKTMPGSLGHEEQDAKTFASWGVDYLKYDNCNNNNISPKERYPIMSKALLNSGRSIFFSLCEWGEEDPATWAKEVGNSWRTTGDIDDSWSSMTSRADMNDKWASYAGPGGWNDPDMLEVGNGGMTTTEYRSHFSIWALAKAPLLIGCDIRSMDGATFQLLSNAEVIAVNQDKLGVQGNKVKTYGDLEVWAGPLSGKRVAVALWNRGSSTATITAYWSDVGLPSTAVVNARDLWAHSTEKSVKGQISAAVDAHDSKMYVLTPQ
Assay: Counterscreen for Glucocerebrosidase Inhibitors: qHTS Assay for Coffee Bean alpha-Galactosidase at pH 4.5 (AID 957);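 also: plate controls were enzyme alone for no effect and no enzyme for full effect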
Settings: purified coffee bean alpha-galactosidase, fluorogenic substrate; series mostly up to 76.9 µM; activity change, negative = inhibition: at the top concentration
Summary of the method: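 Fluorogenic qHTS at pH 4.5 (citrate buffer with Tween-20): 2 nM enzyme, 80 uM 4-MU-alpha-galactoside substrate, compound titrated 0.7 nM to 77 uM, 20 min room temperature. Glycine/NaOH stop; 4-MU read Ex 365/Em 440; Hill-equation AC50 against no-enzyme and enzyme controls.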
In the case of `N[C@@H]1C[C@H]1c1ccccc1`, the “activity change, negative = inhibition” value is reported as 0.0931%.
In the case of `Fc1ccc([C@@H]2CCNC[C@H]2COc2ccc3c(c2)OCO3)cc1`, the “activity change, negative = inhibition” value is reported as -0.611%.
In the case of `COC(=O)Nc1nc2ccc(C(=O)c3cccs3)cc2[nH]1`, the “activity change, negative = inhibition” value is reported as -3.94%.

Tested on: not listed separately
Assay: MultiTox-Fluor Cytotoxicity Assay - LYMP1-002 - Dead Cells (AID 960); also: potency is read from the fitted curve at half-maximal effect; nearly all actives have a fitted effect of over 60% in size
Settings: LYMP1-002 lymphoblastoid cells, dead-cell protease fluorescence; series mostly up to 46.1 µM; cytotoxicity (dead cells): at the top concentration
Summary of the method: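 Dead-cell fluorescence (Ex/Em 485/520) after 16 h compound exposure at 37 C of LYMP1-002 lymphoblastoid cells in complete medium; AC50 by Hill equation, with data scaled between DMSO and 15 uM tetraoctylammonium bromide.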
In the case of `Cc1c(O)cccc1C(=O)N[C@@H](CSc1ccccc1)[C@H](O)CN1C[C@H]2CCCC[C@H]2C[C@H]1C(=O)NC(C)(C)C`, the Potency is reported as 31.6 µM (active).
In the case of `CC(C)C(=O)Nc1ccc([N+](=O)[O-])c(C(F)(F)F)c1`, the Potency is reported as 15.8 µM (active).
For `CN(C)CCC=C1c2ccccc2CCc2ccccc21`, the Potency was 25.1 µM (active).

Tested on: not listed separately
Assay: MultiTox-Fluor Cytotoxicity Assay - LYMP1-003 - Dead Cells (AID 961); also: potency is read from the fitted curve at half-maximal effect; nearly all actives have a fitted effect of over 70% in size
Settings: LYMP1-003 lymphoblastoid cells, dead-cell protease fluorescence; series mostly up to 92.2 µM; cytotoxicity (dead cells): at the top concentration
Summary of the method: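 LYMP1-003 human lymphoblastoid cells (2500/well) exposed to compound 16 h at 37 C in complete medium; dead-cell protease read with bis-AAF-R110 fluorescence (Ex/Em 485/520) after 60 min at room temperature. Normalized to DMSO and 15 uM tetraoctylammonium bromide; AC50 from Hill fit.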
In the case of `COc1cc2c(c(OC)c1OC)-c1ccc(OC)c(=O)cc1[C@@H](NC(C)=O)CC2`, the Potency is reported as 0.631 µM (active).
For `CC1=C(/C=C/C(C)=C/C=C/C(C)=C/C(=O)Nc2ccc(O)cc2)C(C)(C)CCC1`, the Potency was 39.8 µM (active).
With `CC/C(=C(\c1ccccc1)c1ccc(OCCN(C)C)cc1)c1ccccc1` the Potency was 39.8 µM (active).

— PubChem BioAssay (NCATS)
